Pf growth 96h: Primary qHTS for delayed death inhibitors of the malarial parasite plastid, 96 hour incubation; P. falciparum luciferase reporter growth, 96 h; actives 6.9% (n = 320,000); Potency, µM (titrated, usually from 28.7 µM), without a hit: at the top dose activity change, negative = inhibition, usual class: inhibitors; note: potency is the fitted concentration of half-maximal effect; % is set by controls: 0 for no effect and ±100 for the full control effect
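Compounds incubated with erythrocytes infected by luciferase-expressing P. falciparum (2% hematocrit, 0.05% parasitemia final) for 96 hours, 37 C in 5% CO2. Growth inhibition scored as decreased luciferase luminescence.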
Pf growth 48h: Primary qHTS for delayed death inhibitors of the malarial parasite plastid, 48 hour incubation; P. falciparum luciferase growth in erythrocytes, 48 h; actives 5.9% (n = 310,000); Potency, µM (doses to about 28.7 µM), for inactives: at the top dose activity change, negative = inhibition, hits mostly inhibitors; note: potency is the fitted concentration of half-maximal effect; % is set by controls: 0 for no effect and ±100 for the full control effect
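A one-generation exposure of luciferase-tagged malaria parasites in RPMI 1640/Albumax erythrocyte culture, 37 C and 5% CO2. Inhibition is inferred from decreased luminescence after adding detection reagent.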
CHX counter: Cycloheximide Counterscreen for Small Molecule Inhibitors of Shiga Toxin; max response, %; cell reporter, cycloheximide protein synthesis inhibition counterscreen; actives 12% (n = 300,000); in the data active = max response mostly above about 13%, no sharp cut-off; inactive = mostly below about 14%; note: read at 38.3 µM for the half of the compounds with a filed dose; 0% is about no effect
Shiga toxin inh: A qHTS for Small Molecule Inhibitors of Shiga Toxin; Vero cells, Shiga toxin protein synthesis inhibition reporter; AID 2315, 2010; inhibition, % at 38.7 µM; actives 9.2% (n = 290,000); in the data active = inhibition mostly above about 28%, no sharp cut-off; inactive = mostly below about 43%; note: 0% is about no effect
Giardia FBPA inh: qHTS Assay for Inhibitors of Fructose-1,6-bisphosphate Aldolase from Giardia Lamblia; A8B2U2; purified Giardia FBPA; Potency, µM (titrated, usually from 59.6 µM), for the others: top-dose activity, negative = inhibition, most hits filed as inhibitors; actives 0.71% (n = 290,000); AID 2451, 2010; note: potency is the fitted concentration of half-maximal effect; % is set by controls: 0 for no effect and ±100 for the full control effect; nearly all actives have a fitted effect of over 55% in size
Target sequence (A8B2U2 whole entry, looked up): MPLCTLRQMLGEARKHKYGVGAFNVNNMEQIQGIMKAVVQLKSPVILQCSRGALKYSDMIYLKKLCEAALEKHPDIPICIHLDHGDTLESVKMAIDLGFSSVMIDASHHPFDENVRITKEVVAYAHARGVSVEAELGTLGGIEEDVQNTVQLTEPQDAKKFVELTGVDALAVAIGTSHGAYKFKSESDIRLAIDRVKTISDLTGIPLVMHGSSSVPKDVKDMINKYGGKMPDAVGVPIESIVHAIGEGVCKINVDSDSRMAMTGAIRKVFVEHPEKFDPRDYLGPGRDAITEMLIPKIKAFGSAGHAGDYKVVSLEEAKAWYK
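Giardia FBPA (40 nM reagent) was preincubated 10 min at RT with compound (up to 57.5 uM final), then substrate plus GAPDH/TPI/NAD/arsenate coupling system with diaphorase/resazurin was added; resorufin fluorescence (525/598 nm) was read after 20 min.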
NS1 inh: qHTS Assay for Inhibitors of Influenza NS1 Protein Function | Potency, µM (series often up to 46.1 µM), for inactives: at the highest dose activity, positive = more growth | actives 0.4% (n = 270,000) | AID 2326, 2010; calls by dose curve; note: potency is the fitted concentration of half-maximal effect; actives are rising curves; nearly all actives have a fitted effect of over 50% in size
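Read-out: OD600 growth recovery of NS1-expressing budding yeast. Cells grown overnight at 30C in -URA glucose medium, washed, resuspended and diluted 1:100 in 2% galactose assay medium, pH 6.0. Same strain lacking NS1 served as positive control.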
Flu NS1 inh: Assay for Inhibitors of Influenza NS1 Protein Function: Hit Validation | shares compounds with NS1 inh | influenza NS1 function cell assay, 15-point titration | activity change, negative = inhibition, % at 32.9 µM | 1,400 tested, under 10 active; calls by dose curve; note: 0% is about no effect
Flu PR8 replic: Assay for Inhibitors of Influenza NS1 Protein Function: Influenza virus replication assay in MDCK cells infected with virus A/PR/8/34; shares compounds with NS1 inh; MDCK infected influenza A/PR/8/34, virus titer TCID50; stronger effect = lower value; virus titer (log TCID50), log10 TCID50 at 5 µM; actives 30% (n = 95); call rule not given here
Numbers without * were called inactive; ? = inconclusive; / = no result shown; [ ] = remark or other dose. Sampled rows, rich in hits. Any-hit rate of the full collection: about 21%. Unless noted, calls come from the whole dose curve; as a rule, active = well fitted curve in the direction sought with a large enough effect; inconclusive = small, poorly fitted or top-dose-only effect, or another doubt; inactive = no such curve, though single readings can be large; an effect the other way counts as inactive or inconclusive.

SMILES	Pf growth 96h	Pf growth 48h	CHX counter	Shiga toxin inh	Giardia FBPA inh	NS1 inh	Flu NS1 inh	others
CC1CCN(S(=O)(=O)c2ccc3c(c2)N(CC(=O)NCCCOC(C)C)C(=O)CO3)CC1	5.9%	1.3%	-1.6	-10.9	-0.1%	?	-23.6
Cc1cccc(CC(=O)Nc2cc(=O)n(C)c(=O)n2C)c1	?	?	1.0	10.3	5.8%	?	-7.4
O=C(O)CC(CC(=O)Nc1ccc(-n2ccc(C(F)(F)F)n2)cc1)c1ccccc1 (stereo unspecified)	48.8%	?	-3.3	2.9	13.6%	?	-5.3
COC(=O)c1cc(NC(=O)c2cc3ccccc3o2)cc(C(=O)OC)c1	-15.9%	-2.8%	-3.4	-3.2	-2.7%	-5.5%	/
COC(=O)c1ccccc1C(=O)c1ccc(OCCN2CCCCC2)cc1	-20.8%	-23.3%	/	/	/	/	/
COc1ccc(-n2cnnc2SCC(=O)c2ccc(S(=O)(=O)N3CCOCC3)cc2)cc1	/	?	0.3	-4.2	-9.5%	1.78µM*	-0.2
COc1ccc(C2Nc3ccccc3C(=O)N2Cc2ccco2)cc1COc1ccc(NC(C)=O)cc1 (stereo unspecified)	10.4µM*	?	2.8	-8.0	17.4%	12.6µM*	9.6
COC(=O)N1C(=O)[C@](c2ccc(Cl)cc2)(C(C)C)N1C(=O)OC	8.8%	-0.7%	7.0	3.6	2.1%	-14.9%	/
O=C1CSC(=S)N1/N=C/c1cccnc1	20.2%	-1.0%	-1.7	-9.5	?	1.12µM*	27.5
CN1CCN(C2=Nc3ccccc3Oc3ccc(Cl)cc32)CC1	-44.3%	?	-3.6	-11.5	-7.0%	?	-21.4	Flu PR8 replic=7.33*
Cn1cccc1Cc1nnc(SCC(=O)Nc2ccccc2F)n1CCc1ccccc1	-2.4%	13.1µM*	-2.1	-11.6	1.4%	7.08µM*	-3.5
CCOC(=O)C1CCCN(C(=O)c2cc3cc4ccc(OC)cc4nc3o2)C1 (stereo unspecified)	48.3%	-18.9%	0.4	33.9	/	-15.0%	/
C[C@@H]1O[C@H]2C3=C(C(=O)[C@H]4O[C@@H]4[C@H]3O)[C@@H]1[C@@H]1[C@@H](C)OC=C3[C@H](O)[C@H]4O[C@@H]4/C(=N\OCc4ccccc4)[C@]312	/	/	/	/	-2.5%[12.9 µM]	/	/
c1ccc(-n2c(SCC3CCCCO3)nnc2-c2cccs2)cc1 (stereo unspecified)	-3.4%	-13.9%	-1.6	-12.6	8.5%	?	?
COc1ccc(OC)c(NC(=O)C(CCSC)NS(=O)(=O)c2cccs2)c1 (stereo unspecified)	109.3%	10.6%	-5.9	-6.9	4.5%	-2.7%	/
CCCC[C@@H]1C[C@H]1C(NC(=O)c1cccs1)c1ccc(-c2ccccc2)cc1 (stereo partly specified)	/	/	/	/	-1.5%	/	/
CCC1(CC)NC(=O)N(CC(=O)N2N=C(c3ccc(Cl)cc3)CC2c2ccco2)C1=O (stereo unspecified)	?	?	-1.8	-5.7	-7.3%	/	/
COc1ccc(-n2c(Cc3cccn3C)nnc2SCC(=O)Nc2ccc(Cl)cc2)cc1	14.9%	11.7µM*	-3.2	-5.6	-1.4%	10µM*	-3.6	Flu PR8 replic=8
O=C(O)CSc1ccc([N+](=O)[O-])cc1[N+](=O)[O-]	/	/	/	/	/	-8.7%	/
Cc1ncc([N+](=O)[O-])n1CCOC(=O)Nc1ccc(Cl)c(Cl)c1	-4.2%	?	-3.8	-12.5	-4.3%	?	-0.8
CC1(C)Cc2c(c(N3CCOCC3)nc3sc(-c4ccc(C(=O)O)o4)c(N)c23)CO1	99.8%	11.7µM*	-0.8	8.7	?	?	11.8
O=c1cc(O)c2sc3nc(-c4ccccc4)cc(C(F)(F)F)c3c2[nH]1	?	?	6.9	20.0	17.1%	?	2.3
Cc1cc(NNC(=O)c2cccc(C(F)(F)F)c2)nc2c1c(C)nn2C	-9.9%	21.6%	-1.1	-7.6	2.5%	1.9%	/
